A selection: hits, their analogues and other compounds. The true share with any hit is near 8.7%.
PostGolgi yeast – growth inhibition of a yeast mutant, post-Golgi transport screen; inhibition, % at 10 µM; 0.9% of 98,000 active; post-Golgi transport phenotypic cell assay;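 also: yeast cells grown in 1536-well plates; yeast grown about 18 h at 30C before absorbance read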
Smad3 FoxH1 inh – blocks human Smad3 binding to FoxH1 peptide | 0.29% of 88,000 active | TR-FRET Smad3/Dy647-FoxH1 peptide binding, europium anti-His | inhibition, % at 25 µM;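 active = compounds that reduce the energy-transfer binding signal between the protein and its labelled peptide by more than half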;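 also: 0% = Smad3 plus labelled peptide maximal FRET and 100% = peptide-only background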
Cav3 T inh – blocks human Cav3.2 T-type calcium channel | O95180 | B-score at 10 µM | Cav3.2-expressing cells, Fluo-4 calcium fluorescence FDSS; active compounds read low | AID 449739 | 4% of 100,000 active;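 active = single-dose well whose peak fluorescence ratio is a statistical outlier from its plate by either plate-standardised score or position-corrected B-score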
hDAT+cocaine – human DAT dopamine uptake with cocaine, either direction; LLC-PK1 hDAT cells, [14C]-dopamine uptake with cocaine IC80; actives deviate in either direction; B-score at 10 µM; 1.3% of 110,000 active; AID 449768;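 active = Z score or B-score, a plate-position-corrected score, falls beyond the plate's 99.7% confidence bounds, in either direction; inactive = both scores lie inside the 99.7% bounds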;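 also: scored against the spread of the other compound wells on the same plate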
TNAP act mid DEA – activators of human TNAP at intermediate phosphate acceptor | P05186 | 64,000 tested, under 10 active | activation factor at 20 µM | purified TNAP, CDP-star luminescence, 100 mM DEA, 30 min; active compounds read high; scale: 0 levamisole-inhibited, 1 vehicle-only enzyme;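 active = activation factor of at least 2 at 20 µM, relative to controls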
Target sequence (P05186 whole entry, looked up): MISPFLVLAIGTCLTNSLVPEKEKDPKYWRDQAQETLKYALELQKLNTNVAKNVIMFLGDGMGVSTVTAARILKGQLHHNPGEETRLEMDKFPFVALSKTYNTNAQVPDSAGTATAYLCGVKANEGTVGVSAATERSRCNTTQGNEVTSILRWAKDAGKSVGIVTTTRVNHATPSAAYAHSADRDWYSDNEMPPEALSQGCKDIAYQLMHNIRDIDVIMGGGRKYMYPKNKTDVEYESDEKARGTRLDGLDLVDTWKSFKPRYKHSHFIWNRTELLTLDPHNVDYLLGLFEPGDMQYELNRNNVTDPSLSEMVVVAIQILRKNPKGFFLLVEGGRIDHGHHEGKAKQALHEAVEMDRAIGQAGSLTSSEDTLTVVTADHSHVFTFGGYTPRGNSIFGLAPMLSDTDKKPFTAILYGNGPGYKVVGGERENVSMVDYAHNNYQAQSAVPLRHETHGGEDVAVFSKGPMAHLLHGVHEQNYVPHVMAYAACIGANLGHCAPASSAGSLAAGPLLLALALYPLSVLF
PostGolgi ctrl – inhibits growth of the yeast control strain | efflux-deficient yeast background strain, growth absorbance A615, 16 h | inhibition, % at 10 µM | 5% of 98,000 active | AID 738
An asterisk follows results filed as active; x = no result shown. Rule as the data show it, unless noted: active = inhibition above about 30%; inactive = the rest.

SMILES	PostGolgi yeast	Smad3 FoxH1 inh	Cav3 T inh	hDAT+cocaine	TNAP act mid DEA	PostGolgi ctrl
O=[N+]([O-])c1nccn1C[C@H](O)CN1CCCCC1	x	0	x	x	x	x
CNc1nc(NCCOC23CC4CC(CC(C4)C2)C3)nc(OCC(F)(F)F)n1	3	8	-5.4*	2.5	x	27
CC(Oc1ccc(Cl)cc1Cl)C(=O)Nc1cccnc1 (configuration not stated)	x	4	2	0.83	x	x
CCOC(=O)c1[nH]c2ccc(Br)cc2c1NC(=O)CCN1CCC(C(=O)OCC)CC1	-1	6	-0.028	0.096	0.8	1
O=C(COC(=O)C12CC3CC(CC(C3)C1)C2)NCCc1ccccc1	-2	x	-2.4	1	x	40*
CCC(=O)n1nc(NCc2ccc(OC)c(OC)c2)nc1NCc1ccc(OC)c(OC)c1	16	6	x	x	0.9	3
COc1cccc(N2CCN(Cc3nc4ccccc4c(=O)[nH]3)CC2)c1	-8	-2	x	2.2*	1	15
CC(C)(C)C1CCC2(CC1)C(C#N)=C(SCC(=O)Nc1ccccc1)NC(=O)C2C#N (configuration not stated)	-3	7	-6.7*	-1.3	0.9	18
O=S(=O)(NCC1CCCO1)c1cccc2nsnc12 (configuration not stated)	-1	5	-0.43	0.08	0.9	0
CC1(C)CC(=O)C(C=NCCN2CCN(CCCCS(=O)(=O)O)CC2)=C(O)C1	6	10	-0.57	-1.7	0.9	33*
CC(C)Cc1nc(N2CCN(C(=O)C(C)C)CC2)c(C#N)c2c1CCC2	9	-9	-5.7*	1.7	0.9	23
CCOC(=O)C1=C(C)N2C(=C(C#N)[C@@H]1c1ccc(C(=O)OC)cc1)SC[C@@]2(O)C(C)(C)C	-7	3	-5.8*	-0.83	1	5
CC(C)(O)c1nnn(-c2ccccc2)c1C(F)(F)F	17	-8	-0.034	-1	0.9	0
Cc1onc(-c2ccccc2)c1C(=O)OCC(=O)Nc1ccc2c(c1)OCO2	-1	-1	-0.91	-0.71	1	5
COc1cc(NC(=O)c2cc(-n3cnnc3)ccc2Cl)cc(OC)c1	6	4	x	0.65	0.9	12
CCC(c1nnnn1Cc1ccco1)N1CCC(C(N)=O)CC1 (configuration not stated)	15	10	0.3	-0.58	0.9	-6
Cc1cc(Cl)ccc1OCc1n[nH]c(=S)n1C1CCCCC1	99*	11	-0.74	-0.45	x	96*
Cc1cccc(NC(=O)c2cnc3scc(C)n3c2=O)c1	-3	-10	0.27	-1.1	1.1	29
CC1CCN(CCCn2c(=S)[nH]c3ccc(N4CCOCC4)cc3c2=O)CC1	2	2	-4.7*	0.59	0.9	0
COc1ccccc1OCCCCCc1c(C)n[nH]c1C	-13	2	-1.1	1.2	0.9	4
Cn1c(=O)c2c(nc(CN3CCN(Cc4ccccc4)CC3)n2Cc2ccc(Cl)cc2)n(C)c1=O	-17	-6	-3.7	1	0.9	7
Cc1oc(-c2ccccc2)cc1C(=O)Nc1cccc(C(=O)O)c1	-1	4	-0.064	0.46	0.8	2
CCOc1ccc(OCCSc2nnnn2-c2ccccc2)cc1	-5	14	-2.6	0.063	x	20
CCCCn1nc2cc(C(=O)NCc3ccc(OC)cc3)ccc2c1OCC	-4	x	-1.6	0.05	x	1
O=C(COC(=O)C1CC2C=CC1C2)Nc1ccc2c(c1)OC(F)(F)O2 (configuration not stated)	-10	-4	-5.5*	2.2	0.9	-6
SMILES	PostGolgi yeast	Smad3 FoxH1 inh	Cav3 T inh	hDAT+cocaine	TNAP act mid DEA	PostGolgi ctrl
CC1CC(OCC(O)CN2CCN(Cc3ccccc3)CC2)CC(C)(C)C1 (configuration not stated)	83*	x	-2	-1.5	x	32*
Nc1sccc1C(=O)c1ccccc1	8	2	0.27	0.013	0.9	2
Cc1[nH]nc(N=CC2=C(O)CC(c3ccco3)CC2=O)c1-c1ccccc1 (configuration not stated)	4	6	-0.69	-0.59	1	45*
Cc1cc(Nc2ccc(F)cc2)n2nc(C)nc2n1	1	-3	0.63	0.2	1	9
Fc1ccc(C(c2nnnn2Cc2cccs2)N2CCN(c3ccccc3)CC2)cc1 (configuration not stated)	x	5	-5.8*	2.2*	x	x
COc1ccc(C(c2nnnn2C2CCCCC2)N2CCN(c3ccc(OC)cc3)CC2)cc1 (configuration not stated)	14	-13	-6.4*	0.8	0.9	16
Cc1n[nH]c(=O)nc1NC(C)c1ccccc1 (configuration not stated)	-7	-20	0.82	-0.051	x	-9
CC(=O)N1CCc2cc(S(=O)(=O)NCCC(=O)N3CCc4ccccc4C3)ccc21	7	1	-0.6	1.2	1	3
CC(=O)N1CCc2cc(S(=O)(=O)NCCC(=O)N3CCN(c4ccccn4)CC3)ccc21	10	-1	1.2	-0.95	0.9	35*
Cc1cccc(C)c1NC(=O)CSc1nnc(-c2ccoc2C)n1CCc1ccccc1	13	6	-1.4	1.4	0.9	10
COc1cccc(Cn2nnc(C(=O)NCc3ccccc3Cl)c2N)c1	-5	-10	-3.9*	0.43	0.9	20
CCn1c(=O)n(CC)c2cc(S(=O)(=O)N3CCCCC3)c(C)cc21	26	17	0.0078	-0.75	x	9
CCOC(=O)N1CCC(N2Cc3cccc(C(=O)Nc4ccc(CC)cc4)c3C2=O)CC1	0	9	0.018	4*	x	34*
O=C(O)c1nn2c(c1Br)NC(c1ccccc1)CC2C(F)(F)F (configuration not stated)	-4	x	1.5	0.78	1	32*
CCCN(CCC)C(=O)CSc1nc2ccccc2c(=O)n1CC1COc2ccccc2O1 (configuration not stated)	1	4	-5.9*	-0.27	x	1
O=C(NC(Cc1c[nH]c2ccccc12)c1nnc2n1CCCCC2)c1ccc(Cl)cc1 (configuration not stated)	1	-1	-3	0.36	x	2
Cc1cc(C)c2cc(CN(Cc3ccc4c(c3)OCO4)Cc3nnnn3Cc3ccco3)c(=O)[nH]c2c1	4	x	-0.98	3*	0.9	15
c1ccc(CCSc2nccn2-c2ccccc2)cc1	-3	x	-3.3	1.1	x	2
Cc1c(C(=O)N2CCCCC2)sc(N)c1C#N	4	-2	0.53	0.35	0.9	17
Cc1ccc(C(C)C)c(OCC(=O)c2c(O)c3ccccc3oc2=O)c1	x	x	-7.6*	0.35	x	x
